# From PubChem BioAssay
# Sampled rows, rich in hits. Any-hit rate of the full collection: about 1.3%.
# CRFR2-BP antag – antagonists of CRF-BP/CRF-R2 complex, primary screen, cell-based, HEK293, calcium dye fluorescence, uHTS. CRF-induced calcium fluorescence. inhibition, % at 11.8 µM. 350,000 compounds, 0.59% hits. AID 588475, 2011;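 active means inhibition of the ligand-induced calcium signal above about 50% at the single tested concentration, limit read from the data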
# CRFR2-BP ag – agonists of CRF-BP/CRF-R2 complex, primary screen, cell-based, HEK293, calcium dye fluorescence, uHTS. calcium dye fluorescence (FLIPR); percent of saturating CRF peptide response. activation, % at 13.2 µM. CRF-binding protein / CRF receptor 2 complex (human). 350,000 compounds, 0.46% hits;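 active means activation of at least 50%, plus an integration ratio under a set limit after plate pattern correction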
# RTF Ca sens inh – cardiac RTF calcium sensitivity inhibitors, primary screen, biochemical, IANBD-TnC fluorescence, EC70 calcium; IANBD-labeled cardiac RTF, Ca2+ fluorescence; 340,000 compounds, 0.12% hits; inhibition, % at 7.15 µM;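 active means inhibition above the mean inhibition of all tested compounds plus 3 SD, cut at about 17% in these data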;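 further: assay run at fixed EC70 calcium of 1.6 mM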
# Keap1 Nrf2 FP – Keap1-Nrf2 protein-protein interaction inhibitors, primary screen, biochemical, fluorescence polarization, single point; Kelch-like ECH-associated protein 1 (Homo sapiens), Q14145; Keap1 Kelch-Nrf2 peptide fluorescence polarization, 1536-well; inhibition, % at 9.4 µM; 340,000 compounds, 0.15% hits; in the data active means inhibition above about 12%;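 further: human Keap1 Kelch domain with fluorescein labeled Nrf2 9mer peptide probe; higher means more block of Keap1 binding to Nrf2 peptide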
# LANA DNA inh – inhibitors of KSHV C-LANA binding to DNA, primary screen, biochemical, fluorescence polarization, FAM-LBS DNA, MBP-C-LANA, single point | Kaposi's sarcoma herpesvirus LANA C-terminal domain (residues 932-1162) DNA binding | AID 504423, 2011 | inhibition, % at 9 µM | 340,000 compounds, 0.078% hits;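 active means highest replicate inhibition at or above 60% at 9 µM, even if other replicates fall short; inactive means all replicates below 60% inhibition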
# RTF Ca sens act – cardiac RTF calcium sensitivity activators, primary screen, biochemical, IANBD-TnC fluorescence, EC20 calcium; Troponin I, cardiac muscle (Homo sapiens) + Troponin T, cardiac muscle (Homo sapiens) + …; IANBD-labeled TnC RTF fluorescence at EC20 calcium; 0% EC20 calcium, 100% full calcium; activation, % at 7.2 µM; 340,000 compounds, 0.24% hits;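 active means activation above the mean over all tested compounds plus 3 SD, cut at about 30% in these data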;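 further: rise in fluorescence read as greater calcium sensitivity of cardiac thin filaments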
# RTF Ca inh conf – cardiac RTF calcium sensitivity inhibitors, confirmation, biochemical, fluorescence readout | AID 504635, 2011 | inhibition, % at 7.15 µM | 360 compounds, 8% hits | shares compounds with RTF Ca sens inh | reconstituted cardiac thin filaments; in the data active means inhibition above about 18%
# Keap1 TSA – Keap1 Kelch domain binders by thermal stabilisation, dose response, biophysical, thermal shift, RT-PCR instrument, cherry-pick | shares compounds with Keap1 Nrf2 FP | delta Tm; active compounds read high | max delta Tm, degrees C | 400 compounds, 8% hits; in the data active means max delta Tm above about 0.48 degrees C
# A number is an active result; n = inactive; x = no result given; ! = not active in a repeat.
SMILES,CRFR2-BP antag,CRFR2-BP ag,RTF Ca sens inh,Keap1 Nrf2 FP,LANA DNA inh,RTF Ca sens act,Keap1 TSA,others
c1ccc(CCCN2CCN(CCOC(c3ccccc3)c3ccccc3)CC2)cc1,n,n,n,n,n,n,x,
C#CC1(OC(=O)c2ccccc2)CC(C)N(C)CC1C (configuration not stated),n,n,n,n,n,n,x,
Nc1ccc2nonc2c1[N+](=O)[O-],n,70.1,n,52.2,80.3,102.2,n,
CC1(C)CC(n2[nH]c(=O)c3c2NC(=O)CSC3c2ccccc2)CCO1 (configuration not stated),n,n,n,n,n,n,x,
CN(C)[C@@H]1C(=O)C(C(N)=O)=C(O)[C@@]2(O)C(=O)C3=C(O)c4c(O)cccc4[C@@](C)(O)C3[C@H](O)C12 (some centres not stated),n,n,20.5!,n,72.3!,n,x,RTF Ca inh conf=n
CC(C)=CCOc1c2occc2cc2ccc(=O)oc12,n,n,n,n,n,n,x,
Fc1ccc(C(OCCN2CCN(CCCc3ccccc3)CC2)c2ccc(F)cc2)cc1,n,n,17.1,n,n,n,x,RTF Ca inh conf=n
COc1ccc(-c2nc3ccc(C(=O)N4CCC5(CC4)OCCO5)cc3nc2-c2ccc(OC)cc2)cc1,n,n,n,n,n,n,x,
CCN1C(=O)NC(=O)/C(=C\c2cn(CC(=O)N3CCCCC3)c3ccccc23)C1=O,n,n,n,20.6,n,n,n,
O=c1cc(C(F)(F)F)c2cc3c4c(c2o1)CCCN4CCC3,n,173.2,n,13.6,n,544.9,n,
